Test results taken from PubChem BioAssay (NCATS).
Inconclusive results are not listed. Where a call stands in place of a potency, no number is given. Activity calls are given as the source filed them. The call rests on the fitted dose curve.

Assays:
[1] = Cytotoxicity counterscreen for inhibitors of SARS-CoV-2 cell entry (AID 1645845); further: nearly all actives have a fitted effect of over 50% in size
Outline: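 After a 15 min room-temperature ATPLite 1step step, luminescence reflected ATP remaining in HEK293-ACE2 cells exposed to compound for 1 h plus 48 h at 37 C, with percent activity set by cell and no-cell controls.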

[2] = Primary qHTS to identify inhibitors of SARS-CoV-2 cell entry (AID 1645846); settings: activity change, negative = inhibition: at 57.1 µM (top of the series) unless noted; further: nearly all actives have a fitted effect of over 45% in size
Outline: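 Luminescence readout (Bright-Glo luciferase) 48 h after pseudoparticle addition. HEK293-ACE2 cells, 1500/well; compound pre-incubation 1 h; Normalized to spike PP and bald PP.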
Potency means the concentration at half of the fitted maximal effect.

Which Potency [1] does the source give for `COc1cc([C@H]2Oc3cc([C@H]4Oc5cc(O)cc(O)c5C(=O)[C@@H]4O)ccc3O[C@@H]2CO)ccc1O` here?
Its Potency is “inactive”.

And the activity change, negative = inhibition [2]?
The activity change, negative = inhibition was -12.9%.

For `O=C(OCC(O)CO)c1ccccc1Nc1ccnc2cc(Cl)ccc12` (stereo not given), which Potency [1] is on record?
The Potency was “inactive”.

And the activity change, negative = inhibition [2]?
The activity change, negative = inhibition was -18.4%.

Which Potency [1] does the source give for `CC1=C(C)C(=O)C(C(CCCCCC(=O)O)c2ccccc2)=C(C)C1=O` (stereo not given) here?
The Potency was “inactive”.

What about the Potency [2] of the same compound?
Its Potency is “inactive”.

What does the source list for `O=c1cc(CO)occ1O`?
Potency [1]: inactive; Potency [2]: inactive

What does the source list for `CN1CCCN=C1/C=C/c1cccs1`?
Potency [1]: inactive; activity change, negative = inhibition [2]: -29.2%

Which results are given for `CN1CCN(c2cc3c(cc2F)c(=O)c(C(=O)O)cn3-c2ccc(F)cc2)CC1`?
Potency [1]: inactive; Potency [2]: inactive

What does the source list for `CN1[C@@H]2CC[C@H]1CC(OC(=O)c1c[nH]c3ccccc13)C2` (stereo not given in full)?
Potency [1]: inactive; Potency [2]: inactive

With `CCC(CN)=C(c1ccccc1)c1ccccc1` as the compound, how does the Potency [1] read?
The Potency was “inactive”.

What about the activity change, negative = inhibition [2] of the same compound?
Its activity change, negative = inhibition is 2.6%.

With `NCCNC(=O)c1ccc(Cl)cn1` as the compound, how does the Potency [1] read?
Its Potency is “inactive”.

What about the activity change, negative = inhibition [2] of the same compound?
The activity change, negative = inhibition was -12.8%.

For `CCC(=O)c1ccc(O)cc1`, which Potency [1] is on record?
The Potency was “inactive”.

What about the Potency [2] of the same compound?
The Potency was “inactive”.

For `COCCc1ccc(OCC(O)CNC(C)C)cc1` (stereo not given), which Potency [1] is on record?
The Potency was “inactive”.

And the activity change, negative = inhibition [2]?
Its activity change, negative = inhibition is -1.24%.

For `CC(=O)N(CC(=O)N(C)C)c1ccccc1`, which Potency [1] is on record?
Its Potency is “inactive”.

What about the Potency [2] of the same compound?
Its Potency is “inactive”.

For `OCc1ccccc1O`, which Potency [1] is on record?
The Potency was “inactive”.

What about the Potency [2] of the same compound?
Its Potency is “inactive”.

What does the source list for `C[C@]12CC[C@@H]3c4ccc(O)cc4CC[C@H]3[C@@H]1CCC2=O`?
Potency [1]: inactive; Potency [2]: inactive

For `CCCCOc1ccc(OCCCN2CCOCC2)cc1`, which Potency [1] is on record?
Its Potency is “inactive”.

And the Potency [2]?
Its Potency is “inactive”.

Which results are given for `Cn1c(=O)c2c(ncn2CC2OCCO2)n(C)c1=O`?
Potency [1]: inactive; activity change, negative = inhibition [2]: -5.86%

For `CCCCNc1ccc(C(=O)OCCN(C)C)cc1`, which Potency [1] is on record?
Its Potency is “inactive”.

And the Potency [2]?
Its Potency is “inactive”.

What does the source list for `NC(=O)C1(N2CCCCC2)CCN(CCCC(=O)c2ccc(F)cc2)CC1`?
Potency [1]: inactive; activity change, negative = inhibition [2]: 3.21%

Which Potency [1] does the source give for `CNC(=O)c1c(I)c(NC(=O)CCCCC(=O)Nc2c(I)c(C(=O)O)c(I)c(C(=O)NC)c2I)c(I)c(C(=O)O)c1I` here?
Its Potency is “inactive”.

And the Potency [2]?
The Potency was “inactive”.

With `COc1ccc2cc1Oc1ccc(cc1)C[C@H]1c3c(cc4c(c3Oc3cc5c(cc3OC)CCN(C)[C@@H]5C2)OCO4)CCN1C` as the compound, how does the Potency [1] read?
The Potency was 14.1 µM (active).

And the Potency [2]?
The Potency was 7.94 µM (active).

Which Potency [1] does the source give for `O=C(O)c1ccc(OCCCOc2ccc(C(=O)O)cc2)cc1` here?
The Potency was “inactive”.

What about the activity change, negative = inhibition [2] of the same compound?
The activity change, negative = inhibition was -2.21%.

With `Nc1ccc(S(=O)(=O)Nc2nccs2)cc1` as the compound, how does the Potency [1] read?
Its Potency is “inactive”.

And the activity change, negative = inhibition [2]?
The activity change, negative = inhibition was 4.2%.

Which results are given for `CC(=O)N[C@H]1[C@H]([C@H](O)[C@H](O)CO)OC(C(=O)O)=C[C@@H]1N=C(N)N`?
Potency [1]: inactive; activity change, negative = inhibition [2]: -0.176%

What does the source list for `O=C1C(c2[nH]c3ccccc3c2O)=Nc2ccccc21`?
Potency [1]: inactive; activity change, negative = inhibition [2]: -0.955%

For `Oc1ccc(C(O)CNCCCCCCNCC(O)c2ccc(O)c(O)c2)cc1O` (stereo not given), which Potency [1] is on record?
Its Potency is “inactive”.

And the Potency [2]?
Its Potency is “inactive”.

For `CCN(CC)CCOc1ccc(Cc2ccccc2)cc1`, which Potency [1] is on record?
The Potency was “inactive”.

What about the Potency [2] of the same compound?
Its Potency is 25.1 µM (active).

With `CCc1oc2ccccc2c1C(=O)c1cc(Br)c(O)c(Br)c1` as the compound, how does the Potency [1] read?
The Potency was “inactive”.

What about the activity change, negative = inhibition [2] of the same compound?
Its activity change, negative = inhibition is -14%.

With `Cc1c(F)cc2c(=O)c(C(=O)O)cn3c2c1CCC3C` (stereo not given) as the compound, how does the Potency [1] read?
Its Potency is “inactive”.

What about the Potency [2] of the same compound?
The Potency was “inactive”.

Which results are given for `Cc1c(C(=O)NN2CCCCC2)nn(-c2ccc(Cl)cc2Cl)c1-c1ccc(Cl)cc1`?
Potency [1]: inactive; activity change, negative = inhibition [2]: -26.4%

For `O=C1c2cccc(O)c2C(=O)c2c(O)cccc21`, which Potency [1] is on record?
The Potency was “inactive”.

And the Potency [2]?
The Potency was “inactive”.

Which Potency [1] does the source give for `O=C1c2ccccc2C(=O)C1c1ccccc1` here?
Its Potency is “inactive”.

And the Potency [2]?
The Potency was “inactive”.

Which Potency [1] does the source give for `CCN(CC)CC(=O)Nc1c(C)cccc1C` here?
The Potency was “inactive”.

What about the Potency [2] of the same compound?
The Potency was “inactive”.

Which Potency [1] does the source give for `O=C(O)COC(=O)Cc1ccccc1Nc1c(Cl)cccc1Cl` here?
Its Potency is “inactive”.

And the Potency [2]?
Its Potency is “inactive”.

Which results are given for `COc1ccc2c(c1)c(CC(=O)OCC(=O)O)c(C)n2C(=O)c1ccc(Cl)cc1`?
Potency [1]: inactive; Potency [2]: inactive

For `NC(N)=NCCC[C@H](N)C(=O)O`, which outcome [1] is on record?
The outcome was “inactive [at 5.25 µM]”.

What about the outcome [2] of the same compound?
The outcome was “inactive [at 5.25 µM]”.

For `Cc1c(N(C)C)c(=O)n(-c2ccccc2)n1C`, which Potency [1] is on record?
Its Potency is “inactive”.

And the activity change, negative = inhibition [2]?
The activity change, negative = inhibition was -10.1%.

With `C[N+](C)(C)CCOC(=O)CCC(=O)OCC[N+](C)(C)C` as the compound, how does the Potency [1] read?
The Potency was “inactive”.

What about the Potency [2] of the same compound?
Its Potency is “inactive”.

For `CN(C)CCN(Cc1cccs1)c1ccccn1`, which Potency [1] is on record?
The Potency was “inactive”.

And the activity change, negative = inhibition [2]?
The activity change, negative = inhibition was -3.24%.

With `CCOC(=O)[C@H](CCc1ccccc1)N[C@@H](C)C(=O)N1C(=O)N(C)C[C@H]1C(=O)O` as the compound, how does the Potency [1] read?
The Potency was “inactive”.

What about the activity change, negative = inhibition [2] of the same compound?
The activity change, negative = inhibition was -10.6%.

For `CCN1CCCC(OC(=O)C(c2ccccc2)c2ccccc2)C1` (stereo not given), which Potency [1] is on record?
The Potency was “inactive”.

What about the activity change, negative = inhibition [2] of the same compound?
Its activity change, negative = inhibition is -0.255%.

For `CC[N+](CC)(CC)CCOC(=O)C(C1CCCC1)C1CCCC1`, which Potency [1] is on record?
The Potency was “inactive”.

And the activity change, negative = inhibition [2]?
The activity change, negative = inhibition was -6.21%.

Which Potency [1] does the source give for `CC1(C)O[C@@H]2C[C@H]3[C@@H]4CCC5=CC(=O)CC[C@]5(C)[C@@]4(F)[C@@H](O)C[C@]3(C)[C@]2(C(=O)CCl)O1` here?
Its Potency is “inactive”.

And the Potency [2]?
The Potency was “inactive”.

With `O=C(OCc1ccccc1)c1ccc(O)cc1` as the compound, how does the Potency [1] read?
Its Potency is “inactive”.

And the Potency [2]?
Its Potency is “inactive”.

Which Potency [1] does the source give for `C=CCc1ccccc1OCC(O)CNC(C)C` (stereo not given) here?
Its Potency is “inactive”.

What about the activity change, negative = inhibition [2] of the same compound?
The activity change, negative = inhibition was -22.8%.

For `OCC(CO)N[C@H]1C[C@](O)(CO)[C@@H](O)[C@H](O)[C@H]1O`, which Potency [1] is on record?
The Potency was “inactive”.

And the Potency [2]?
Its Potency is “inactive”.
